High-throughput results deposited in PubChem by several laboratories.
E coli growth-1 – E. coli growth inhibition, primary screen, OD600. Escherichia coli growth, 23 h; hits give low values. OD600 absorbance (concentration not given with the values). 330,000 tested, 0.21% active. AID 1053175, 2014;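 active = OD600 absorbance below the run mean of sample wells minus 3.6 SD, in any replicate, cut at about 0.56 in these data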
Tat transport – E. coli Tat export inhibitors, primary screen, MC4100, TorA-mCherry reporter, fluorescence, single point; inhibition, % at 10 µM; 340,000 tested, 0.036% active; AID 488895, 2010;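 active = mean replicate inhibition at least 50% and at least half of replicates individually reaching 50%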;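 also: exported cargo escapes ClpAP degradation while cytoplasmic cargo is degraded and loses fluorescence; 0% = median of neutral control wells and 100% = median of NaSCN control wells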
AddAB inh – growth inhibition of E. coli expressing H. pylori AddAB, primary screen, AddAB inhibitor project, absorbance; inhibition, % at 11.9 µM; 330,000 tested, 0.29% active; AID 435030, 2010; in the data active = inhibition above about 12%;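 also: 0% = vehicle wells of infected cells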
E coli growth-2 – E. coli V3065 growth inhibition, primary screen, counter-screen for AddAB inhibitor project, absorbance, OD600; 18 h; inhibition, % at 11.9 µM; 330,000 tested, 0.27% active;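 active = inhibition above the campaign's mean inhibition across all tested compounds plus 3 SD, cut at about 9.9% in these data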;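 also: uninfected addAB+ strain grown without phage in ampicillin broth; 0% = DMSO wells and 100% = ciprofloxacin 0.95 µg/ml wells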
phage Ecoli inh – growth loss of phage-infected E. coli, primary screen, RecBCD inhibitor project, absorbance, with phage, HTS; 360,000 tested, 0.26% active; inhibition, % at 11.9 µM; AID 651602, 2012; in the data active = inhibition above about 11%
AddAB conf – growth loss of phage-infected E. coli expressing H. pylori AddAB, confirmation, AddAB inhibitor project, absorbance, E. coli V3065, T4 phage, triplicate. shares compounds with AddAB inh. OD; T4 phage with gene 2 nonsense mutations. inhibition, % at 11.9 µM. 880 tested, 64% active. AID 488942, 2010;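 active = mean inhibition above a set limit taken from the earlier primary screen, cut at about 13% in these data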;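 also: higher means less bacterial growth since AddAB block lets phage replicate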
RecBCD counter – growth loss of RecBCD+ E. coli with mutant T4 phage, counter-screen for AddAB inhibitor project, absorbance, V66 E. coli | 880 tested, 73% active | OD growth | shares compounds with AddAB inh | inhibition, % at 11.9 µM;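 active = mean inhibition above the mean of solvent-only control wells plus 3 SD, cut at about 4% in these data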;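 also: optical density read after an 18 h incubation at 37 °C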
Bact viability – bacterial viability inhibition counter-screen, confirmation, counter-screen for AddAB inhibitor project, absorbance | inhibition, % at 11.9 µM | absorbance (AddAB counterscreen) | AID 488956, 2010 | shares compounds with AddAB inh | 880 tested, 35% active; in the data active = inhibition above about 25%
RecBCD conf – growth loss of phage-infected RecBCD+ E. coli, confirmation, RecBCD inhibitor project, absorbance, E. coli V66, T4 gene 2 phage; 890 tested, 45% active; AID 651982, 2013; inhibition, % at 11.9 µM; shares compounds with phage Ecoli inh; E. coli V66 + T4 2- phage, growth OD;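 active = mean inhibition over triplicates exceeding the hit threshold derived in the original primary screen, cut at about 11% in these data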
Ecoli viability – E. coli viability inhibition, counter-screen for RecBCD inhibitor project, absorbance, high throughput; shares compounds with phage Ecoli inh; 890 tested, 29% active; absorbance (OD) growth; inhibition, % at 11.9 µM; in the data active = inhibition above about 20%;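 also: E. coli strain V66 grown with compound alone and no phage infection; 0% = bacteria with DMSO vehicle only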
AddAB counter – growth loss of phage-infected AddAB-carrying E. coli, confirmation, counter-screen for RecBCD inhibitor project, absorbance, E. coli V3065, T4 phage; shares compounds with phage Ecoli inh; E. coli expressing H. pylori AddAB + T4 phage, OD growth; gene 2 mutant T4, recBCD-deleted host; inhibition, % at 11.9 µM; 890 tested, 45% active;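 active = mean inhibition above the solvent-only control wells' mean plus 3 SD, cut at about 22% in these data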;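 also: higher means less bacterial growth from phage killing when AddAB is blocked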
Starred values were filed as active, the others as inactive; x = no result shown. This is a sample that favours compounds with a hit; in the whole collection about 0.51% have one here.

SMILES | E coli growth-1 | Tat transport | AddAB inh | E coli growth-2 | phage Ecoli inh | AddAB conf | RecBCD counter | Bact viability | RecBCD conf | Ecoli viability | AddAB counter
Fc1cccc(/C=N/Nc2nncc3ccccc23)c1 | x | 8 | 0 | 1 | 3 | x | x | x | x | x | x
CCSc1nsc(NC(=O)Nc2cccc(F)c2)n1 | x | -9 | 19* | 25* | 15* | 13* | 16* | 16 | 16* | 19 | 22*
CC(=O)c1cn(CC(=O)Nc2ccc(C)cc2)c2ccccc12 | 0.72 | -9 | 14* | 11* | 11* | 0 | 2 | 1 | 3 | 8 | 4
O=C(NC(Nc1nc2ccc([N+](=O)[O-])cc2s1)(C(F)(F)F)C(F)(F)F)c1ccccc1Cl | 0.59 | -2 | 14* | 11* | 15* | x | x | x | 8 | 11 | 6
CCC(ONc1ccccc1C(F)(F)F)(C(=O)NN(C)C)c1ccccc1 (configuration not stated) | 0.5 | -10 | 101* | 23* | 17* | 98* | 14* | 62* | 11* | 12 | 103*
COc1ccccc1OCC(=O)N/N=C/C=C/c1ccc([N+](=O)[O-])o1 | x | 20 | 83* | 54* | 12* | 101* | 24* | 94* | 18* | 23* | 99*
COC(=O)C1=C(C)N(Cc2ccccc2)C(=NCCCCO)NC1c1cccc(C(F)(F)F)c1 (configuration not stated) | 0.66 | x | x | x | x | x | x | x | x | x | x
CC(=O)N(O)CCCCCNC(=O)CCC(=O)N(O)CCCCCNC(=O)CCC(=O)N(O)CCCCCN | x | 5 | 18* | 22* | 17* | 7 | 13* | 3 | 3 | 7 | 14
CCOC(=O)c1cn(CC)c2cc(N3CCN(C)CC3)c(F)cc2c1=O | 0.068* | 2 | 99* | 97* | 27* | 102* | 19* | 100* | 11* | 12 | 89*
Nc1ncnc2c1ncn2[C@H]1CC[C@@H](CO)O1 | 0.36* | 14 | 76* | 75* | 53* | 94* | 48* | 89* | 60* | 55* | 88*
O=C1c2ccccc2C(=O)N1CCCCc1cn(CC2CCC(C3CCC(Cn4cc(CCCCN5C(=O)c6ccccc6C5=O)nn4)O3)O2)nn1 (configuration not stated) | 0.68 | x | x | x | x | x | x | x | x | x | x
CCCC(=O)NC(c1ccc(Cl)cc1Cl)c1ccc2cccnc2c1O (configuration not stated) | x | -1 | 20* | 27* | 24* | 20* | 20* | 19 | 16* | 19 | 25*
N#C/C(N=Nc1ccccc1O)=N\Nc1ccccc1O | x | -3 | 23* | 22* | 30* | 89* | 27* | 94* | 25* | 25* | 94*
CCCCC(=O)NC(c1ccccc1OC)c1ccc2cccnc2c1O (configuration not stated) | 0.62 | 23 | 32* | 33* | 34* | 30* | 28* | 27* | 21* | 25* | 32*
CN1CCN(c2c(F)cc3c(=O)c(C(=O)O)cn4c3c2OCN4C)CC1 | 0.07* | 138* | 99* | 99* | 99* | 101* | 100* | 101* | 102* | 102* | 103*
CC1CCc2c(N3CCC(O)CC3)c(F)cc3c(=O)c(C(=O)O)cn1c23 (configuration not stated) | 0.059* | 60* | 101* | 102* | 103* | 96* | 99* | 97* | 102* | 103* | 103*
Cc1c(Cl)c(C(F)F)nn1CC(=O)NC1C(=O)N2C(C(=O)O)=C(CSc3nnnn3C)CSC12 (configuration not stated) | 0.65 | -3 | x | x | 6 | x | x | x | x | x | x
CCCOC(=O)C1NC(=O)N2C1SC(C)(C)C2C(=O)OCCC (configuration not stated) | 0.7 | x | x | x | x | x | x | x | x | x | x
O=C(Nc1ccc([N+](=O)[O-])cc1)c1cccc(S(=O)(=O)Nc2cccnc2)c1 | x | -7 | 1 | -1 | 3 | x | x | x | x | x | x
C(=Cc1ccccc1)C=NNc1nc(N2CCCCC2)nc(N2CCCCC2)n1 | 0.7 | x | x | x | x | x | x | x | x | x | x
CCCOc1ccc(C(O)=C2C(=O)C(=O)N(CCCOC)C2c2cccnc2)cc1 (configuration not stated) | 0.68 | x | x | x | x | x | x | x | x | x | x
Cc1cc(NC(c2ccc(Cl)cc2)c2ccc3cccnc3c2O)no1 (configuration not stated) | 0.69 | -1 | 25* | 33* | 23* | 25* | 23* | 21 | 14* | 15 | 25*
O=C(NC1CCCCC1)C(O)C(O)C(=O)NC1CCCCC1 (configuration not stated) | 0.67 | x | x | x | x | x | x | x | x | x | x
COc1ccc(NC(=O)Nc2ccc3c(c2)C(=O)N(C(C)CO)CC(C)C(CN(C)C(=O)Nc2ccc4c(c2)OCO4)O3)cc1 (configuration not stated) | 0.66 | x | x | x | x | x | x | x | x | x | x
Cc1nn(-c2ccccc2)c(N2CCCC2)c1/C=N/NC(=O)c1ccccc1O | x | 2 | 3 | 2 | -1 | x | x | x | x | x | x
CC(C)c1ccc2c(c1)CC[C@H]1[C@](C)(CN)CCC[C@]21C | x | 3 | x | x | 4 | x | x | x | x | x | x
C#CCOCCOCCOCCNc1nc(N2CCN(C(=O)Cn3cc(CCCN=C(N)N)nn3)CC2)nc(N2CCN(C(=O)C(C(C)CC)n3cc(CCC(=O)O)nn3)CC2)n1 (configuration not stated) | 0.67 | x | x | x | x | x | x | x | x | x | x
O=C(NCc1nc2ccccc2[nH]1)C1=CC(C2CCCCC2)CC(OCCCCO)O1 (configuration not stated) | 0.71 | x | x | x | x | x | x | x | x | x | x
Cc1ccc(CNC(=O)c2ccc3c(=O)c(O)c(-c4ccc(C)cc4)[nH]c3c2)cc1 | 0.64 | 3 | 17* | 20* | 17* | 21* | 19* | 20 | 11* | 15 | 19
